Results reported in PubChem BioAssay AID1159580 (chemical genetic matrix, 2015).
Several values for one entry are separate records, joined by “and”; a condition that tells them apart may be missing. Equal values may be shown once. In all, about 5,500 compounds went through this assay and about 2,000 (36%) were called active. Inconclusive results (about 18%) are left out. No stated cut-off is given here; in the data, active means normalized growth mostly below about 0.91 (no sharp cut-off); inconclusive means no clear call, values can overlap the other calls; inactive means mostly above about 0.92. The list shows a part of the results.

Assay: chemical genetic growth profiling, strain panel (AID 1159580);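 further: tested at 20 µM; growth read once vehicle control cultures reached saturation at 30 °C; 1 = growth at the plate median or of vehicle wells; lower values mean less growth of the strain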
Conditions: growth OD

Measured: normalized growth

CC(C)NNC(=O)c1ccncc1
inactive: S. cerevisiae deletion strains, locus YJR043C, strain POL32, hits give low values 1.01 | S. cerevisiae deletion strains, locus YJR075W, strain HOC1, hits give low values 1 | S. cerevisiae deletion strains, locus YKL068W, hits give low values 1.02 | S. cerevisiae deletion strains, locus YKL085W, strain MDH1 (second series), hits give low values 1.03 | S. cerevisiae deletion strains, locus YKL085W, strain MDH1, hits give low values 1.03 | S. cerevisiae deletion strains, locus YKL160W, strain elf1, hits give low values 1.01 | S. cerevisiae deletion strains, locus YKL190W, strain CNB1, hits give low values 1 | S. cerevisiae deletion strains, locus YKR001C, strain vps1, hits give low values 1.02 | S. cerevisiae deletion strains, locus YKR026C, strain gcn3, hits give low values 0.997 | S. cerevisiae deletion strains, locus YKR091W, strain srl3, hits give low values 1.01 | S. cerevisiae deletion strains, locus YLL001W, strain dnm1, hits give low values 1 | S. cerevisiae deletion strains, locus YLL026W, hits give low values 1.01 | S. cerevisiae deletion strains, locus YLL041C, strain sdh2, hits give low values 1.01 | S. cerevisiae deletion strains, locus YLR027C, strain aat2, hits give low values 0.996 | S. cerevisiae deletion strains, locus YLR039C, strain RIC1, hits give low values 1.02 | S. cerevisiae deletion strains, locus YLR058C, strain SHM2, hits give low values 1.01 | S. cerevisiae deletion strains, locus YLR102C, strain apc9, hits give low values 1.01 | S. cerevisiae deletion strains, locus YLR221C, strain rsa3, hits give low values 1.02 | S. cerevisiae deletion strains, locus YLR258W, strain gsy2, hits give low values 1.02 | S. cerevisiae deletion strains, locus YLR262C, strain YPT6 (second series), hits give low values 1 | S. cerevisiae deletion strains, locus YLR262C, strain YPT6, hits give low values 1.02 | S. cerevisiae deletion strains, locus YLR268W, strain sec22, hits give low values 1.03 | S. cerevisiae deletion strains, locus YLR320W, strain mms22, hits give low values 1.01 | S. cerevisiae deletion strains, locus YLR330W, strain CHS5, hits give low values 1.01 | S. cerevisiae deletion strains, locus YLR342W, strain FKS1 (second series), hits give low values 1.01 | S. cerevisiae deletion strains, locus YLR342W, strain FKS1, hits give low values 0.986 | S. cerevisiae deletion strains, locus YLR357W, strain rsc2, hits give low values 1.01 | S. cerevisiae deletion strains, locus YLR370C, strain arc18, hits give low values 1.01 | S. cerevisiae deletion strains, locus YLR371W, strain rom2, hits give low values 1 | S. cerevisiae deletion strains, locus YLR384C, strain iki3, hits give low values 0.995 | S. cerevisiae deletion strains, locus YLR418C, strain cdc73, hits give low values 1.04 | S. cerevisiae deletion strains, locus YML016C, strain PPZ1, hits give low values 1 | S. cerevisiae deletion strains, locus YML032C, strain rad52, hits give low values 1.02 | S. cerevisiae deletion strains, locus YML120C, strain ndi1, hits give low values 0.999 | S. cerevisiae deletion strains, locus YML124C, strain tub3, hits give low values 1.01 | S. cerevisiae deletion strains, locus YMR058W, strain fet3, hits give low values 1.03 | S. cerevisiae deletion strains, locus YMR078C, strain ctf18, hits give low values 1.01 | S. cerevisiae deletion strains, locus YMR125W, strain sto1, hits give low values 1.02 | S. cerevisiae deletion strains, locus YMR129W, hits give low values 1.01 | S. cerevisiae deletion strains, locus YMR205C, strain PFK2, hits give low values 1 | S. cerevisiae deletion strains, locus YMR223W, strain ubp8, hits give low values 1.02 | S. cerevisiae deletion strains, locus YMR231W, strain pep5, hits give low values 1 | S. cerevisiae deletion strains, locus YMR263W, strain SAP30, hits give low values 1.01 | S. cerevisiae deletion strains, locus YMR307W, strain GAS1, hits give low values 1.05 and 1 | S. cerevisiae deletion strains, locus YNL067W, strain RPL9B, hits give low values 1.01 | S. cerevisiae deletion strains, locus YNL071W, strain lat1, hits give low values 1.03 | S. cerevisiae deletion strains, locus YNL128W, strain TEP1, hits give low values 1.01 | S. cerevisiae deletion strains, locus YNL153C, strain GIM3, hits give low values 1.01 | S. cerevisiae deletion strains, locus YNL175C, strain NOP13, hits give low values 0.994 | S. cerevisiae deletion strains, locus YNL197C, strain WHI3, hits give low values 0.989 | S. cerevisiae deletion strains, locus YNL209W, strain ssb2, hits give low values 1.03 | S. cerevisiae deletion strains, locus YNL224C, strain SQS1, hits give low values 1.02 | S. cerevisiae deletion strains, locus YNL233W, strain BNI4, hits give low values 1.01 | S. cerevisiae deletion strains, locus YNL248C, strain rpa49, hits give low values 1.01 | S. cerevisiae deletion strains, locus YNL250W, strain rad50, hits give low values 1.02 | S. cerevisiae deletion strains, locus YNL271C, strain bni1, hits give low values 1.02 | S. cerevisiae deletion strains, locus YNL298W, strain CLA4, hits give low values 1.01 | S. cerevisiae deletion strains, locus YNL307C, strain MCK1, hits give low values 1.02 | S. cerevisiae deletion strains, locus YNL322C, strain KRE1 (second series), hits give low values 1.01 | S. cerevisiae deletion strains, locus YNL322C, strain KRE1, hits give low values 1 and 0.981 | S. cerevisiae deletion strains, locus YNR049C, strain mso1, hits give low values 1.01 | S. cerevisiae deletion strains, locus YNR052C, strain pop2, hits give low values 1.02 | S. cerevisiae deletion strains, locus YOL006C, strain TOP1, hits give low values 1.04 | S. cerevisiae deletion strains, locus YOL012C, strain htz1 1.02 | S. cerevisiae deletion strains, locus YOL147C, strain pex11, hits give low values 1.01 | S. cerevisiae deletion strains, locus YOR001W, strain rrp6, hits give low values 0.998 | S. cerevisiae deletion strains, locus YOR061W, strain CKA2, hits give low values 1.01 | S. cerevisiae deletion strains, locus YOR069W, strain VPS5, hits give low values 1.01 | S. cerevisiae deletion strains, locus YOR070C, strain gyp1, hits give low values 1.01 | S. cerevisiae deletion strains, locus YOR080W, strain dia2, hits give low values 1.01 | S. cerevisiae deletion strains, locus YOR083W, strain WHI5 (second series), hits give low values 1.01 | S. cerevisiae deletion strains, locus YOR083W, strain WHI5, hits give low values 0.998 | S. cerevisiae deletion strains, locus YOR106W, strain vam3, hits give low values 1.02 | S. cerevisiae deletion strains, locus YOR136W, strain idh2, hits give low values 1.02 | S. cerevisiae deletion strains, locus YOR144C, strain elg1, hits give low values 1.01 | S. cerevisiae deletion strains, locus YOR184W, strain ser1, hits give low values 1.04 | S. cerevisiae deletion strains, locus YOR265W, strain rbl2, hits give low values 1.01 | S. cerevisiae deletion strains, locus YOR270C, strain vph1, hits give low values 1.06 | S. cerevisiae deletion strains, locus YOR290C, strain snf2, hits give low values 1.01 | S. cerevisiae deletion strains, locus YOR316C, strain cot1, hits give low values 1.02 | S. cerevisiae deletion strains, locus YPL051W, strain arl3, hits give low values 1.01 | S. cerevisiae deletion strains, locus YPL055C, strain LGE1, hits give low values 1.02 | S. cerevisiae deletion strains, locus YPL078C, strain atp4, hits give low values 1.01 | S. cerevisiae deletion strains, locus YPL106C, strain sse1, hits give low values 0.991 | S. cerevisiae deletion strains, locus YPL240C, strain hsp82, hits give low values 1.02 | S. cerevisiae deletion strains, locus YPL241C, strain CIN2, hits give low values 0.995 and 0.982 | S. cerevisiae deletion strains, locus YPR119W, strain clb2, hits give low values 1 | S. cerevisiae deletion strains, locus YPR141C, strain kar3, hits give low values 1.01 | S. cerevisiae deletion strains, locus YPR163C, strain tif3, hits give low values 1.02 | S. cerevisiae deletion strains, locus YPR167C, strain met16, hits give low values 1.02 | S. cerevisiae deletion strains, strain wtn01, hits give low values 1.02 | S. cerevisiae strains, strain wild type, hits give low values 1.01
